Screening results deposited in PubChem by Columbia University Molecular Screening Center.
Rows were chosen to be rich in hits. Some 1.1% of all compounds tested hit in one or more screens of this group.
cytoskel mod: cytoskeleton assembly modification. HUVEC TNFa F-actin phalloidin imaging, high content. inhibition, % at 2 µM. hit rate 0.18% among 91,000. AID 836;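 active = inhibition above the batch mean plus 3 SD and confirmed as a hit by visual image inspection, cut at about 30% in these data, passing the limit was not always enough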
HUVEC tox TNFa: toxic to HUVEC cells under TNF alpha stimulation; cell count reduction, % at 2 µM; HUVEC TNFalpha-stimulated, Hoechst cell count, imaging; hit rate 0.17% among 93,000;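 active = cell count reduction exceeding the screen mean by over 5 SD, scaled to untreated wells per plate, cut at about 78% in these data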;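 note: cells counted after 24 h of TNF alpha exposure following the 1 h pretreatment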
E-sel TNF inh: blocks E-selectin expression induced by TNF alpha | inhibition, % at 2 µM | hit rate 0.71% among 120,000 | HUVEC TNFa-induced E-selectin immunofluorescence, high content;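 active = inhibition above the batch mean plus 3 SD, and confirmed as a hit on visual image review, cut at about 43% in these data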
VCAM1 TNFa inh: reduces TNF alpha induced VCAM1 expression in HUVEC; inhibition, % at 2 µM; HUVEC TNFa-induced VCAM-1 immunofluorescence, high-content imaging; hit rate 0.48% among 95,000;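 active = inhibition above the batch mean plus 3 SD, with images confirmed as a hit by eye, cut at about 37% in these data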
Each line names hits and unclear results; the compound was inactive in the other large screens.

Cc1c(C(=O)NC(C)c2ccncc2)oc2ccccc12 (configuration not stated)	E-sel TNF inh 100.0
COC(=O)c1ccc(S(=O)(=O)NCc2cccc(OC)c2)n1C	E-sel TNF inh 64
O=C(CO/N=C/c1ccccc1OC(F)F)NCc1cccs1	E-sel TNF inh 90.4 (no result: cytoskel mod, HUVEC tox TNFa, VCAM1 TNFa inh)
c1ccc(Nc2ccc3c4c(cccc24)CC3)cc1	none
O=C1c2cccc3c([N+](=O)[O-])ccc(c23)C(=O)N1c1ccc(Cl)cn1	VCAM1 TNFa inh 68.8
c1ccc(-c2noc(C34CC5CC(CC(C5)C3)C4)n2)nc1	none
Cc1n[nH]c(C)c1CCc1nc2c3ccccc3nc(SCC(N)=O)n2n1	none (no result: E-sel TNF inh)
C=CCN(CC=C)S(=O)(=O)c1ccc(NC(=S)NC(=O)/C=C/c2cccc3ccccc23)cc1	E-sel TNF inh 68
Cc1nc2ccc(F)cc2cc1C(=O)NC(C)C	none (no result: E-sel TNF inh)
CCOc1ccc2nc(N(CCN(CC)CC)C(=O)c3ccc([N+](=O)[O-])cc3)sc2c1	none (no result: cytoskel mod, HUVEC tox TNFa, VCAM1 TNFa inh)
CCCCCCCCNC(=O)c1cccnc1SCC(=O)Nc1ccccc1OC	none (no result: cytoskel mod, HUVEC tox TNFa, VCAM1 TNFa inh)
Cc1ccc(S(=O)(=O)NCC(=O)N(CC(=O)NC2CCCCC2)CC2CCCO2)cc1 (configuration not stated)	none (no result: cytoskel mod)
CNC(=O)NC(=O)C(C)OC(=O)c1cc2c(s1)CCCCC2 (configuration not stated)	none (no result: cytoskel mod, HUVEC tox TNFa, VCAM1 TNFa inh)
O=C(Nc1ccc(Oc2ccccc2)cc1)C1CCCN(c2ncccn2)C1 (configuration not stated)	cytoskel mod 70.7
Cn1c(=O)[nH]c(=O)c2c1nc(N1CCCCCC1)n2CCSc1nc2ccccc2[nH]1	none
C=CCSc1nc2ccccc2n1C(=O)/C=C/c1ccc(OC)c(OC)c1	none
CN(Cc1cccs1)C(=O)/C=C/c1ccccc1[N+](=O)[O-]	none (no result: cytoskel mod, HUVEC tox TNFa, VCAM1 TNFa inh)
CCOC(=O)c1ccc(NC(=O)CN2CCN(c3ccccc3)CC2)cc1	none (no result: cytoskel mod, HUVEC tox TNFa, VCAM1 TNFa inh)
Cc1cc(C(=O)NN)c2cc(Br)ccc2n1	VCAM1 TNFa inh 55.9
CCCCOCCCNC(=O)c1cccs1	VCAM1 TNFa inh 90
OCCSc1nnc(Nc2ccccc2)s1	HUVEC tox TNFa 78.3 (no result: E-sel TNF inh)
CCn1c(SCC(=O)Nc2ccccc2OC)nnc1-c1cnccn1	E-sel TNF inh 62.0
CCOc1ccc(C2=Nn3c(nnc3-c3ccccc3OC)SC2)cc1	VCAM1 TNFa inh 98.9
CCOc1ccc(NCc2nc3ccccc3n2CCOc2ccccc2)cc1	E-sel TNF inh 92.3 (no result: cytoskel mod, HUVEC tox TNFa, VCAM1 TNFa inh)
CN(C(=S)Nc1ccc(Oc2ccccc2)cc1)c1ccc(O)cc1	E-sel TNF inh 87.1 (no result: cytoskel mod, HUVEC tox TNFa, VCAM1 TNFa inh)
